system: MOLM14; experiment: cell viability relative to vehicle control; higher = less cytotoxic; conditions: 10 µM; SRSF2 genotype: SRSF2 wt/wt
Method in brief: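 Each screen used CRISPR-edited mutant and wild-type clones from four leukaemia lines. Compounds were acoustically dispensed at a single 10 µM dose, and CellTiter-Glo luminescence was read after 48 h with the supernatant first removed. Viability was analysed in Genedata Screener and given as percent of the on-plate vehicle control.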

Structure (SMILES)	cell viability [%]
O=c1cc(-c2ccc(O)c(O)c2)oc2cc(O)c([C@@H]3O[C@H](CO)[C@@H](O)[C@H](O)[C@H]3O)c(O)c12 [Homoorientin]	90
CC(C)(O)CC(=O)NCCn1ccc2ncnc(Nc3ccc(Oc4cccc(C(F)(F)F)c4)c(Cl)c3)c21	79.4
C=CC(=O)Nc1cccc(Nc2nc(Nc3ccc(OCCOC)cc3)ncc2F)c1	6.93
Cc1ncc(COP(=O)(O)O)c(C=O)c1O [Pyridoxal phosphate]	106
NC(=O)c1cnccn1 [Pyrazinamide (Pyrazinoic acid amide)]	105
O=C(O)c1ccc(O)c(O)c1 [Protocatechuic acid]	103
O=C(NC(NC(=S)Nc1ccc(F)c([N+](=O)[O-])c1)C(Cl)(Cl)Cl)C(c1ccccc1)c1ccccc1 (configuration not stated)	4.68
O=C1CCN(c2ccccc2)N1 [Phenidone]	105
C[C@@H]1CC[C@@]2(OC1)O[C@H]1C[C@H]3[C@@H]4CC=C5C[C@@H](O[C@@H]6O[C@H](CO)[C@@H](O)[C@H](O)[C@H]6O)CC[C@]5(C)[C@H]4CC[C@]3(C)[C@H]1[C@@H]2C [Trillin]	93.2
COc1ccc(C[C@@H]2c3cc(Oc4cc(C[C@@H]5c6cc(O)c(OC)cc6CCN5C)ccc4O)c(OC)cc3CCN2C)cc1 [Isoliensinine]	1.04
CCCCCCCCOc1ccccc1C(=O)Nc1ccc(C(=O)OCC[N+](C)(CC)CC)cc1 [Otilonium Bromide]	89
COC(=O)c1cc(O)c(O)c(O)c1 [Methyl gallate]	104

Reference: the supplement of paper PMC10981050
